Source: publication PMC7862700, “An all-to-all approach to the identification of sequence-specific readers for epigenetic DNA modifications on cytosine”

Key:
Test in all cases: DAPPL (digital affinity profiling via proximity ligation, sequencing); 10 mM Tris-HCl pH 7.5, 50 mM NaCl, 1 mM DTT, 4% glycerol, room temperature, 30 min; GST-TFs on glutathione beads, 16-mer random dsDNA library, 0.1% formaldehyde crosslink after washing; high values mean tight binding
Settings in all cases: protein: recombinant; tags: N-terminal GST; dsDNA, one strand shown
FLI1 = target: T1, FLI1 (Homo sapiens, UniProt Q01543 1-452)
T1 sequence: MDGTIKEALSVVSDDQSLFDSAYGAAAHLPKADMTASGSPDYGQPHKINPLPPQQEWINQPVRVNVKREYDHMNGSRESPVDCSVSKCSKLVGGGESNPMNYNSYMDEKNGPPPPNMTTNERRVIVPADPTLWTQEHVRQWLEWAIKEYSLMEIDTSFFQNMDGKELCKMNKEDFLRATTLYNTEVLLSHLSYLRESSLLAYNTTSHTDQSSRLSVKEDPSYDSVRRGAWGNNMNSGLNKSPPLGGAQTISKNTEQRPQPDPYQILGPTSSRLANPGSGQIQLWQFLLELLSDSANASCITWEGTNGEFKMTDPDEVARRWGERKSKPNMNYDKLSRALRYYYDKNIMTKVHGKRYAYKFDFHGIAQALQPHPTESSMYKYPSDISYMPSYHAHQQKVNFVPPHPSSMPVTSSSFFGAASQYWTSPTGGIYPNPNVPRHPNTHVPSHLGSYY
Procedure, shortened: (§1)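 Yeast served to express human transcription factors as GST fusions, which were then captured on glutathione beads and labelled with DNA barcodes. Pooled with a tag-only sample, they were incubated with 200 nmole of a 16-mer random double-stranded DNA library for 30 min at room temperature in Tris/NaCl/DTT/glycerol buffer, washed, crosslinked with 0.1% formaldehyde, ligated by proximity, amplified by PCR and sequenced. Dividing each hexamer's read frequency for a factor by its frequency for the tag-only sample gives the binding signal.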

ELK1 = target: T2, ELK1 (Homo sapiens, UniProt P19419 1-428)
T2 sequence: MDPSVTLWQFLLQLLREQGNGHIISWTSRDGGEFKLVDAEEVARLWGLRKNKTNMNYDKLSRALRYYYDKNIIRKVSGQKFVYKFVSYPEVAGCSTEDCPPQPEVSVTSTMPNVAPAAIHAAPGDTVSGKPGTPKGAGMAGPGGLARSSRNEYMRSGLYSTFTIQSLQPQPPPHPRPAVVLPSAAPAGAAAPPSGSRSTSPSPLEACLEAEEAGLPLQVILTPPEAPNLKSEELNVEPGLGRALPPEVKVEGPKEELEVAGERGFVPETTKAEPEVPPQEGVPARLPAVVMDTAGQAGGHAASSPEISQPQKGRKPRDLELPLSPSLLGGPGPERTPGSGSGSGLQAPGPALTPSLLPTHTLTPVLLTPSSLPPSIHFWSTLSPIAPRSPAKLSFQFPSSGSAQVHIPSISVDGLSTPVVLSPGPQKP
Procedure, shortened: as §1

GABPA = target: T3, GABPA (Homo sapiens, UniProt Q06546 1-454)
T3 sequence: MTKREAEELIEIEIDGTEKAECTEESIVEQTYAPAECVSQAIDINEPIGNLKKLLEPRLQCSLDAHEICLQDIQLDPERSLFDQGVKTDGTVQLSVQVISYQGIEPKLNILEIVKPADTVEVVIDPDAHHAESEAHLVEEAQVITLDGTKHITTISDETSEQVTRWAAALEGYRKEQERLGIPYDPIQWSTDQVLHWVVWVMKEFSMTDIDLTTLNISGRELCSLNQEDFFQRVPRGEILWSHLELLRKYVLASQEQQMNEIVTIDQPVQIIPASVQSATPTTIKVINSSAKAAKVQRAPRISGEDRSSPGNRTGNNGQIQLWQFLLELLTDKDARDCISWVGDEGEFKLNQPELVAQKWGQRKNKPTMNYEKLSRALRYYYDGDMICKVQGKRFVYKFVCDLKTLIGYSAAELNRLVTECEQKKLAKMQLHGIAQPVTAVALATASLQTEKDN
Procedure, shortened: as §1

ERG = target: T4, ERG (Homo sapiens, UniProt P11308 1-479)
T4 sequence: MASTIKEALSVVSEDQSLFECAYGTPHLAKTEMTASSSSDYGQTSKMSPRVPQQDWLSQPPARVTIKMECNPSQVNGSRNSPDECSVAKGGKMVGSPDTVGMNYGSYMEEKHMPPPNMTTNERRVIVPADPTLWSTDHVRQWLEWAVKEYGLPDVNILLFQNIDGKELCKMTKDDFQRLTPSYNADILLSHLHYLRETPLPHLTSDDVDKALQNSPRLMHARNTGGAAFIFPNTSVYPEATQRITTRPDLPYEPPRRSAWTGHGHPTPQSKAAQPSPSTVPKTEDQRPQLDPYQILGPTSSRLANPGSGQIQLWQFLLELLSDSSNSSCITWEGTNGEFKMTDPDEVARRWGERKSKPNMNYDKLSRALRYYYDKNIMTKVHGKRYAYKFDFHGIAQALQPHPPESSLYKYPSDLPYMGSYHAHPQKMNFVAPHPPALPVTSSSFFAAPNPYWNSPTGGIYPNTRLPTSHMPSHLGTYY
Procedure, shortened: as §1

ELF1 = ELF1 (Homo sapiens, UniProt P32519 1-619)
Procedure, shortened: as §1

SPIC = target: T5, SPIC (Homo sapiens, UniProt Q8N5J4 1-248)
T5 sequence: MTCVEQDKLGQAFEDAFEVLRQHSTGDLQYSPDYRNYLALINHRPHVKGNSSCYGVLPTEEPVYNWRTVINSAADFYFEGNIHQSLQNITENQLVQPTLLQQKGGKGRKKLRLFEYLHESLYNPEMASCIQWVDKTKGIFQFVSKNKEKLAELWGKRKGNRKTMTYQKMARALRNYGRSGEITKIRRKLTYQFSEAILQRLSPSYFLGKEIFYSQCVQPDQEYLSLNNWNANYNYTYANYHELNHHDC
Procedure, shortened: as §1

ELF4 = ELF4 (Homo sapiens, UniProt Q99607 1-663)
Procedure, shortened: as §1

ELK4 = target: T6, ELK4 (Homo sapiens, UniProt P28324-2 1-405)
T6 sequence: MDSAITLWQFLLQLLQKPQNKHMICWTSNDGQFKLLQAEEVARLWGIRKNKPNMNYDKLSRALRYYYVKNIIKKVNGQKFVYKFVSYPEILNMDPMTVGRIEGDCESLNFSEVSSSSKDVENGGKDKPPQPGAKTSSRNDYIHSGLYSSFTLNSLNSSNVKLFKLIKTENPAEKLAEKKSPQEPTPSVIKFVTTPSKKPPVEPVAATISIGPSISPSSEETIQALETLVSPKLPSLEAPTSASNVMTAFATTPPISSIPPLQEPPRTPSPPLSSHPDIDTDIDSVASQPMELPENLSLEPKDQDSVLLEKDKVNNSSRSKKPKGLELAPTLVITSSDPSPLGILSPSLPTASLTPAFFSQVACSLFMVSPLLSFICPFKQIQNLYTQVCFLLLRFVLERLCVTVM
Procedure, shortened: as §1

ELF3 = target: T7, ELF3 (Homo sapiens, UniProt P78545 1-371)
T7 sequence: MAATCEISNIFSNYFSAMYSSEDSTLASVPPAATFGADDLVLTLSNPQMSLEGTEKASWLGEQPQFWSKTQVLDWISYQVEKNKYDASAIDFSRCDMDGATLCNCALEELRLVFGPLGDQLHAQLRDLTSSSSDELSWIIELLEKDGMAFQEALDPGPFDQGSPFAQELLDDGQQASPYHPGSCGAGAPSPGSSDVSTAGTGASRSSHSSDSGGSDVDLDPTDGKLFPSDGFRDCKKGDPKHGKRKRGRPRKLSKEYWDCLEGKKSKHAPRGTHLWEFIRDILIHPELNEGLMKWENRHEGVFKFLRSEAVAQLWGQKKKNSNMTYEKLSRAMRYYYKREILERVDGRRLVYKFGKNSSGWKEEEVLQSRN
Procedure, shortened: as §1

ERF = target: T8, ERF (Homo sapiens, UniProt P50548 1-548)
T8 sequence: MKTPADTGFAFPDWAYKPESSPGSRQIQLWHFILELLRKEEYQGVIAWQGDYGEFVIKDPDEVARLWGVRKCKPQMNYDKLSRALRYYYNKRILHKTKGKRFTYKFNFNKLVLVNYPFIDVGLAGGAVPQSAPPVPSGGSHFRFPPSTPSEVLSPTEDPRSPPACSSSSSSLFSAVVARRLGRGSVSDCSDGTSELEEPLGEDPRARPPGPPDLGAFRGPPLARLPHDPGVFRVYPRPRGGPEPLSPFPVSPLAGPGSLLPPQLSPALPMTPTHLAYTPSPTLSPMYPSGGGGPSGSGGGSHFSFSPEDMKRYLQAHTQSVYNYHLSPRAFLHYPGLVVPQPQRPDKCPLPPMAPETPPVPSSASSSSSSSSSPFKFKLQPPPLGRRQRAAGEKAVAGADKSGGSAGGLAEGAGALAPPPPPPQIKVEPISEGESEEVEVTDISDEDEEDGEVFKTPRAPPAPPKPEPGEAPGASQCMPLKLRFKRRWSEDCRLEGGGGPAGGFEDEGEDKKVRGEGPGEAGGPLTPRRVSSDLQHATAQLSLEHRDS
Procedure, shortened: as §1

ETV3L = target: T9, ETV3L (Homo sapiens, UniProt Q6ZN32 1-361)
T9 sequence: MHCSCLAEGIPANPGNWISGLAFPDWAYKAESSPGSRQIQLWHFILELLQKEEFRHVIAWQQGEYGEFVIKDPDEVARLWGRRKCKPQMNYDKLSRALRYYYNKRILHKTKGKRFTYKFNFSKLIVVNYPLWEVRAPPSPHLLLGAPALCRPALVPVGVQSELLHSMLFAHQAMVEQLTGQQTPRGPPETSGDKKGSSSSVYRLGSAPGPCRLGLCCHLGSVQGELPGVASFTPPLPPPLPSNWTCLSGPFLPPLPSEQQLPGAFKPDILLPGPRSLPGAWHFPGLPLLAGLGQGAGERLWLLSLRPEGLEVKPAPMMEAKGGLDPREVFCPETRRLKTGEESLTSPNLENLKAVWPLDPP
Procedure, shortened: as §1

ETS2 = target: T10, ETS2 (Homo sapiens, UniProt P15036 1-469)
T10 sequence: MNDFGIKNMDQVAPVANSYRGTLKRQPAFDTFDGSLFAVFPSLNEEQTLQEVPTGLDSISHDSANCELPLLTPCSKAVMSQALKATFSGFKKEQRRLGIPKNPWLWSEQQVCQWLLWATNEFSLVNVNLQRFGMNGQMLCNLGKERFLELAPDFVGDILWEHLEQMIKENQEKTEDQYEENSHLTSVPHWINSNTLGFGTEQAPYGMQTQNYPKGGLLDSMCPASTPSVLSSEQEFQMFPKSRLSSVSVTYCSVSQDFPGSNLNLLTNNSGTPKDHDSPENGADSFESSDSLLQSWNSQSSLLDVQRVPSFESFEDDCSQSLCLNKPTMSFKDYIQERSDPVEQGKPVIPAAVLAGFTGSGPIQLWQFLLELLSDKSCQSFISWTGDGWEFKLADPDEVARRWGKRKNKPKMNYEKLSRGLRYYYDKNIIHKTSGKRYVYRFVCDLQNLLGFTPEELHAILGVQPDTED
Procedure, shortened: as §1

ETV3 = target: T11, ETV3 (Homo sapiens, UniProt P41162-2 1-143)
T11 sequence: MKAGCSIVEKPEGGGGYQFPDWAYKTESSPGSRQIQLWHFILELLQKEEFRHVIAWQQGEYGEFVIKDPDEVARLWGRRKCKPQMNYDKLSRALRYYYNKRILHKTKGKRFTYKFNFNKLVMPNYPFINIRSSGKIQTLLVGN
Procedure, shortened: as §1

ETV6 = ETV6 (Homo sapiens, UniProt P41212 1-452)
Procedure, shortened: as §1

ELF4, sequence (Q99607 whole entry): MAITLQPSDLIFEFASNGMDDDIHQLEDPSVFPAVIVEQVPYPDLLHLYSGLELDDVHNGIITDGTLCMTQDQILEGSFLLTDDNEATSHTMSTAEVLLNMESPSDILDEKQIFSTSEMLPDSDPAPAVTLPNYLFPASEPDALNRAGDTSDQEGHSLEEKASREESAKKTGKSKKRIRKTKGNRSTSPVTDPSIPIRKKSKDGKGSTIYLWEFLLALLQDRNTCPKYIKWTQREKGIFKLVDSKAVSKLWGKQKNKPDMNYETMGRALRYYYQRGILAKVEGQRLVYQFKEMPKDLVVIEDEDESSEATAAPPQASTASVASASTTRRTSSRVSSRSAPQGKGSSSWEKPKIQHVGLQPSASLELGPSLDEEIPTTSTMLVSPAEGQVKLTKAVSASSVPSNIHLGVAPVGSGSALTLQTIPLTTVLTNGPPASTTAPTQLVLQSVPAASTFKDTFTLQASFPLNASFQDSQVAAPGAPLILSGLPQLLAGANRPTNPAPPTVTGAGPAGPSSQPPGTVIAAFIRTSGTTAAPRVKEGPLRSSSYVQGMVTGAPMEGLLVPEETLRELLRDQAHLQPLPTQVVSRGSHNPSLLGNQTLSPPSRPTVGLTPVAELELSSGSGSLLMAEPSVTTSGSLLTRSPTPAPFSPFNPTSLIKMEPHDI
ELF1, sequence (P32519 whole entry): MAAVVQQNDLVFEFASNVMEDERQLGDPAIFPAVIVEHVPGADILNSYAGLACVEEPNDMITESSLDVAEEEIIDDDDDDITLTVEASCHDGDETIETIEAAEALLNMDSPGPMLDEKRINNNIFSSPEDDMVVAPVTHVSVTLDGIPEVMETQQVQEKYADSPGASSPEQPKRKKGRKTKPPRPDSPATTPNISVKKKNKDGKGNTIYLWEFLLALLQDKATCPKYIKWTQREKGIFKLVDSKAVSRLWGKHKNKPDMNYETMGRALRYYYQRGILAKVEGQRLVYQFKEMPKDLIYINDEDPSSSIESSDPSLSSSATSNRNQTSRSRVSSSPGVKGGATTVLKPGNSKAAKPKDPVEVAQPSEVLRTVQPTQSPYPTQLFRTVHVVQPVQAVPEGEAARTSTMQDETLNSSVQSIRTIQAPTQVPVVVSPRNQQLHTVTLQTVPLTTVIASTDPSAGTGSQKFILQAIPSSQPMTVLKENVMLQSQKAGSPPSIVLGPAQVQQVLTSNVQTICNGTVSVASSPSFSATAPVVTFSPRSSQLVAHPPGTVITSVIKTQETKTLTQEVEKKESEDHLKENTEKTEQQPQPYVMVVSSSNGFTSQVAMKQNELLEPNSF
ETV6, sequence (P41212 whole entry): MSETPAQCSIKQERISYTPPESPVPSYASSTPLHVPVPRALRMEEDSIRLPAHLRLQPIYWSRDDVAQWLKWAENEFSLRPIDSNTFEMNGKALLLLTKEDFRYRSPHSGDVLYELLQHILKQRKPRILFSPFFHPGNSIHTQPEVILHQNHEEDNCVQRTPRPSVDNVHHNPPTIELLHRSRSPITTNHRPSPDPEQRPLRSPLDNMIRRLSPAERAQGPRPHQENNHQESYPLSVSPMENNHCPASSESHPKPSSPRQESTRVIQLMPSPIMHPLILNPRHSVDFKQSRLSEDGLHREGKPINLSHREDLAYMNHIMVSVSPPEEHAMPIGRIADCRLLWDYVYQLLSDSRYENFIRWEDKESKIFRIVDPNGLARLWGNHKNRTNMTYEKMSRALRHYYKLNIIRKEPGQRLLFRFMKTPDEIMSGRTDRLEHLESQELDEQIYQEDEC

Row | Sequence | binding signal (FLI1) | binding signal (ELK1) | binding signal (GABPA) | binding signal (ERG) | binding signal (ELF1) | binding signal (SPIC) | binding signal (ELF4) | binding signal (ELK4) | binding signal (ELF3) | binding signal (ERF) | binding signal (ETV3L) | binding signal (ETS2) | binding signal (ETV3) | binding signal (ETV6)
1 | GCCCGA | 1.12 fold enrichment (6-mer frequency, TF over GST control) | 1.01 fold enrichment (6-mer frequency, TF over GST control) | 1.02 fold enrichment (6-mer frequency, TF over GST control) | 1.01 fold enrichment (6-mer frequency, TF over GST control) | 1.14 fold enrichment (6-mer frequency, TF over GST control) | 1.11 fold enrichment (6-mer frequency, TF over GST control) | 1.02 fold enrichment (6-mer frequency, TF over GST control) | 1.1 fold enrichment (6-mer frequency, TF over GST control) | 1.21 fold enrichment (6-mer frequency, TF over GST control) | 1.05 fold enrichment (6-mer frequency, TF over GST control) | 1.01 fold enrichment (6-mer frequency, TF over GST control) | 1.08 fold enrichment (6-mer frequency, TF over GST control) | 1.04 fold enrichment (6-mer frequency, TF over GST control) | 1.07 fold enrichment (6-mer frequency, TF over GST control)
2 | GTAAGC | 1.02 fold enrichment (6-mer frequency, TF over GST control) |  |  |  |  | 1.01 fold enrichment (6-mer frequency, TF over GST control) |  |  |  |  |  |  |  | 
